# Reference: PubChem BioAssay (EPA / NIEHS)
# Calls of active or inactive are those of the source. Rule for the calls: active = hit-call score of the fitted dose curve at least 0.9, where 1 is the maximum; inactive = score below 0.9.
# Tests used:
# [1] = ATG_CMV_CIS: Attagene CIS-FACTORIAL HepG2 Assay for human CMV (Internal Marker) (AID 2282928); details: HepG2 CMV promoter reporter, transcription factor profiling; actives raise or lower the signal;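 note: endpoint acts as a background internal control marker rather than a target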
# How it was run: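 HepG2 cells transiently transfected with multiple cis-regulated reporter units; 24 h compound exposure. Reporter mRNA quantified by RT-PCR, 6-FAM primer-extension labeling, HpaI digestion and capillary electrophoresis; bidirectional fitting against DMSO baseline.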
# [2] = target: Aryl hydrocarbon receptor (Homo sapiens) (UniProt P35869); test: ATG_Ahr_CIS: Attagene CIS-FACTORIAL HepG2 Assay for human Aryl Hydrocarbon Receptor (Ahr) (AID 2282930); details: HepG2 AhR cis-factorial reporter transcription; actives raise or lower the signal
# How it was run: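 Values derive from bidirectional fitting against DMSO negative control. Underlying signal: cis-element reporter mRNA in transiently transfected HepG2, harvested 24 h post-dose and measured by RT-PCR plus capillary electrophoresis.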
# [3] = ATG_AP_1_CIS: Attagene CIS-FACTORIAL HepG2 Assay for human Activator Protein 1 (AP-1) (AID 2282931); details: HepG2 Attagene cis-factorial AP-1 reporter mRNA; actives raise or lower the signal
# How it was run: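 We transfected HepG2 cells transiently with a set of cis-regulated reporter transcription units, dosed them for 24 h, and quantified reporter mRNA via RT-PCR and capillary electrophoresis, scoring gain or loss of signal relative to DMSO.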
# [4] = ATG_BRE_CIS: Attagene CIS-FACTORIAL HepG2 Assay for human Bone Morphogenetic Protein (BMP) Response Element (BRE) (AID 2282933); details: HepG2 BMP response element reporter, Attagene transcription factor profiling; actives raise or lower the signal
# How it was run: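 Multiplexed cis-reporter assay, HepG2, 24 h exposure. mRNA from reporter units quantified via RT-PCR/CE; DMSO baseline; bidirectional curve fit.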
# [5] = target: Retinoic acid receptor alpha (Homo sapiens) (UniProt P10276); test: ATG_DR5_RAR_CIS: Attagene CIS-FACTORIAL HepG2 Assay for human Retinoic Acid Receptor Alpha (RARE), DR5 submotif (AID 2282934); details: HepG2 Attagene cis-factorial RARE DR5 reporter, mRNA; actives raise or lower the signal;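 for AC50: reporter responds to endogenous RAR alpha beta and gamma in HepG2 not RARA alone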
# How it was run: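 Endpoint fitted in both directions relative to DMSO as negative control. It reflects DR5 cis-element reporter mRNA induction in transiently transfected HepG2 cells, measured 24 h after dosing through RT-PCR and fluorescent capillary electrophoresis.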
# [6] = target: Transcription factor E2F1 (Homo sapiens) (UniProt Q01094); test: ATG_E2F_CIS: Attagene CIS-FACTORIAL HepG2 Assay for human E2F Transcription Factor 1 (AID 2282935); details: HepG2 Attagene cis-reporter, E2F reporter RNA transcripts; actives raise or lower the signal
# How it was run: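 HepG2 cells transiently transfected with multiplexed cis-element reporter units, dosed for 24 h. Reporter mRNA measured by RT-PCR, 6-FAM primer-extension labeling, HpaI digestion and capillary electrophoresis; bidirectional fit versus DMSO baseline.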
# [7] = ATG_E_Box_CIS: Attagene CIS-FACTORIAL HepG2 Assay for human Enhancer Box (E-box) (AID 2282936); details: HepG2 E-box cis-reporter transcription, actives raise or lower the signal
# How it was run: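 HepG2 cells transiently transfected with multiplexed cis-element reporter units sensing endogenous transcription factor activity; 24 h compound exposure. Reporter mRNA measured by RT-PCR, 6-FAM primer extension, HpaI digestion and capillary electrophoresis; bidirectional fit versus DMSO.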
# [8] = ATG_M_61_CIS: Attagene CIS-FACTORIAL HepG2 Assay for M61 Transcription Factor (Internal Marker) (AID 2282937); details: HepG2 Attagene CIS-FACTORIAL M61 internal marker reporter; actives raise or lower the signal
# How it was run: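 Multiplexed reporter mRNA assay, HepG2 human hepatoma cells, 24 h treatment. Signal: FAM-labelled, HpaI-digested RT-PCR fragments by CE. Fit: bidirectional, baseline DMSO.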
# [9] = ATG_EGR_CIS: Attagene CIS-FACTORIAL HepG2 Assay for human Early Growth Response 1 (EGR1) (AID 2282938); details: HepG2 Attagene CIS-FACTORIAL EGR reporter mRNA; actives raise or lower the signal
# How it was run: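 Multiplexed cis-reporter system in human hepatoma HepG2 cells, transiently transfected. Cells are dosed for 24 h; reporter transcripts are amplified, fluorescently tagged and sized by capillary electrophoresis, with DMSO as negative control.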
# [10] = ATG_M_19_CIS: Attagene CIS-FACTORIAL HepG2 Assay for M19 Transcription Factor (Internal Marker) (AID 2282939); details: HepG2 Attagene CIS-FACTORIAL M19 internal marker reporter; actives raise or lower the signal
# How it was run: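 Signals come from fluorescence of labelled reporter-specific PCR fragments resolved by capillary electrophoresis, following 24 h treatment of HepG2 cells transfected with cis-promoter reporter units; activity was fitted in both directions relative to DMSO.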
# [11] = ATG_ERE_CIS: Attagene CIS-FACTORIAL HepG2 Assay for Estrogen Response Element (ERE) (AID 2282940); details: HepG2 ERE cis-reporter, Attagene RNA transcript; actives raise or lower the signal
# How it was run: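 Fluorescence of capillary-separated, FAM-labelled reporter cDNA fragments indicates reporter mRNA levels in HepG2 cells exposed to chemicals for 24 h. Transient transfection with cis-regulated units; data fitted in both directions against DMSO.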
# [12] = ATG_Ets_CIS: Attagene CIS-FACTORIAL HepG2 Assay for human Erythroblast Transformation Specific (ETS) (AID 2282941); details: HepG2 ETS cis-reporter transcription, actives raise or lower the signal
# How it was run: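 HepG2 cells transiently transfected with cis-promoter reporter transcription units were dosed for 24 h; reporter mRNA was measured by RT-PCR, 6-FAM primer extension, HpaI digestion and capillary electrophoresis, with bidirectional fitting against DMSO baseline.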
# [13] = target: Hepatocyte nuclear factor 3-beta (Homo sapiens) (UniProt Q9Y261); test: ATG_FoxA2_CIS: Attagene CIS-FACTORIAL HepG2 Assay for human Forkhead box A2 (FOXA2) (AID 2282942); details: HepG2 cis-reporter transcription factor activity, 24 h; actives raise or lower the signal
# How it was run: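 Multiplexed cis-element reporter assay in transiently transfected HepG2. Twenty-four hours post-dosing, RNA was reverse-transcribed, amplified, FAM-labelled, HpaI-digested and separated by CE. Activity gain or loss relative to DMSO.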
# [14] = ATG_FoxO_CIS: Attagene CIS-FACTORIAL HepG2 Assay for human Forkhead box O (FoxO) (AID 2282943); details: HepG2 Attagene cis-reporter, FoxO element, mRNA; actives raise or lower the signal
# How it was run: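 Values reflect reporter mRNA induction or loss in HepG2 cells 24 h post-dosing, fitted bidirectionally with DMSO as negative control and baseline. Detection used RT-PCR and fluorescence capillary electrophoresis.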
# [15] = ATG_GATA_CIS: Attagene CIS-FACTORIAL HepG2 Assay for human GATA Binding Protein (AID 2282944); details: HepG2 GATA cis-element reporter, Attagene multiplex mRNA; actives raise or lower the signal
# How it was run: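 After transfecting HepG2 cells with multiple cis-regulated reporter units, chemicals are dosed for 24 h; isolated RNA undergoes RT-PCR and fluorescent labeling before capillary electrophoresis, with activity expressed against DMSO.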
# [16] = ATG_GLI_CIS: Attagene CIS-FACTORIAL HepG2 Assay for human Zinc Finger Protein GLI1 (AID 2282945); details: HepG2, Attagene cis-factorial reporter mRNA, GLI element; actives raise or lower the signal
# How it was run: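 HepG2 cells transiently transfected with cis-promoter multiplexed reporter units report endogenous transcription factor activity. After 24 h chemical exposure, reporter mRNA was quantified by RT-PCR, 6-FAM labelling, HpaI digestion and capillary electrophoresis, with bidirectional fitting against DMSO.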
# [17] = target: Bile acid receptor (Homo sapiens) (UniProt Q96RI1); test: ATG_IR1_CIS: Attagene CIS-FACTORIAL HepG2 Assay for human Nuclear Receptor Subfamily 1 Group H Member 4 (NR1H4), IR1 submotif (AID 2282946); details: IR1 reporter transcription, actives raise or lower the signal
# How it was run: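 Transient MRTU transfection, HepG2; 24 h dosing; RNA → RT-PCR → 6-FAM primer extension → HpaI digest → capillary electrophoresis fluorescence. Gain/loss of signal fitted relative to DMSO.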
# [18] = ATG_GRE_CIS: Attagene CIS-FACTORIAL HepG2 Assay for human Glucocorticoid Response Elements (GRE) (AID 2282947); details: HepG2 GRE cis-reporter, Attagene multiplex mRNA; actives raise or lower the signal
# How it was run: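 HepG2 cells transiently transfected with multiple cis-promoter reporter units measure endogenous TF activity; 24 h compound exposure. Reporter mRNA quantified by RT-PCR, FAM labelling, HpaI digestion and capillary electrophoresis; bidirectional fit vs DMSO baseline.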
# [19] = ATG_AP_2_CIS: Attagene CIS-FACTORIAL HepG2 Assay for human Activator Protein 2 (AP-2) (AID 2282932); details: HepG2 AP-2 cis-reporter, Attagene transcription factor profiling; actives raise or lower the signal
# How it was run: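 HepG2 cells were transiently transfected with multiple cis-promoter reporter transcription units and dosed for 24 h. Reporter mRNA was measured by RT-PCR with capillary electrophoresis fluorescence; bidirectional fits relative to DMSO baseline.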
# Chain of Aryl hydrocarbon receptor (Homo sapiens) (P35869 whole entry, looked up): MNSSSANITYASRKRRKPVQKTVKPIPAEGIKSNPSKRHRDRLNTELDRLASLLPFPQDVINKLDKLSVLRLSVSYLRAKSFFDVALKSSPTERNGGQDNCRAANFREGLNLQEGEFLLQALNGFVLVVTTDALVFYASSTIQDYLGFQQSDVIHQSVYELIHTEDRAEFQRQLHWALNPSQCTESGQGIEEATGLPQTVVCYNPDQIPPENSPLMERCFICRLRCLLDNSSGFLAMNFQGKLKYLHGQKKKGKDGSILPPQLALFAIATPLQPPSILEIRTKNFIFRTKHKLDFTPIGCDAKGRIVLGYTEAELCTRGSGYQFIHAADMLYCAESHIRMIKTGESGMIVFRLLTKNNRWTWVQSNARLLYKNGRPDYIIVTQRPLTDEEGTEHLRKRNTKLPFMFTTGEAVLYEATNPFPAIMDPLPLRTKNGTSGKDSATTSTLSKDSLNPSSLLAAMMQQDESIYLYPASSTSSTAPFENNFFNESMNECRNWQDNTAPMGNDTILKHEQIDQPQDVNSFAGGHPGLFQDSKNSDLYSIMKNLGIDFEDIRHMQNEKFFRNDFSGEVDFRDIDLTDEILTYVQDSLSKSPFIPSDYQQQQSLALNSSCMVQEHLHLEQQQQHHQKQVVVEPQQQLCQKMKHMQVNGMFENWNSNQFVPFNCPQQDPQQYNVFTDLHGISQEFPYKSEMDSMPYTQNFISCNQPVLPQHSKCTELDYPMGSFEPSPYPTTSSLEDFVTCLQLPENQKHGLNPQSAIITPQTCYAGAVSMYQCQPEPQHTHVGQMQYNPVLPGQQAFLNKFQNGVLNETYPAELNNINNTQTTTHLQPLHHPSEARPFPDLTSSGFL
# Chain of Hepatocyte nuclear factor 3-beta (Homo sapiens) (Q9Y261 whole entry, looked up): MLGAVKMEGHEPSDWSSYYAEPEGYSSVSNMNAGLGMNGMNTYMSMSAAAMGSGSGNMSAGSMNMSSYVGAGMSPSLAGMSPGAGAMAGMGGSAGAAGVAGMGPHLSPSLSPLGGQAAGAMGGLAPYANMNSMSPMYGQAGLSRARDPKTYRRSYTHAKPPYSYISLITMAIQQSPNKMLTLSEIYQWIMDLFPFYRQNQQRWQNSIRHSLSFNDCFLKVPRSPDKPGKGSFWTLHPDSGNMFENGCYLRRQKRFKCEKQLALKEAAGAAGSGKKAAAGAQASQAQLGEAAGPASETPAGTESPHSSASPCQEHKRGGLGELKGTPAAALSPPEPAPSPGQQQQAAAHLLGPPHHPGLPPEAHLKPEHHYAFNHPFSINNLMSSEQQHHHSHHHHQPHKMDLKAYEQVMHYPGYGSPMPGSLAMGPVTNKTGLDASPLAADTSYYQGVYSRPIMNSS
# Chain of Bile acid receptor (Homo sapiens) (Q96RI1 whole entry, looked up): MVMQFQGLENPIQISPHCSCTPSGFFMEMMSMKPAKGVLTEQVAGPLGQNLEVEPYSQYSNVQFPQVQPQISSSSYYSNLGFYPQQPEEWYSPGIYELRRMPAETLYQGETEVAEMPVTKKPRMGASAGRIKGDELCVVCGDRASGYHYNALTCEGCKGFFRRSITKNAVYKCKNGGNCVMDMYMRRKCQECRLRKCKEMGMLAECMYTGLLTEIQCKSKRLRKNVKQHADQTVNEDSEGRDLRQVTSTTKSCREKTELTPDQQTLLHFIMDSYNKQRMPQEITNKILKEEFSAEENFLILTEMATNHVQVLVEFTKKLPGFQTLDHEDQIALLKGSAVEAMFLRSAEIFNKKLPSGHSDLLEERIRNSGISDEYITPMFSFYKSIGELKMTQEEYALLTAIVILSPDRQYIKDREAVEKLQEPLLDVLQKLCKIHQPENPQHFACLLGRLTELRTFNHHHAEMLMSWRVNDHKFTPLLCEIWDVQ
# Chain of Retinoic acid receptor alpha (Homo sapiens) (P10276 whole entry, looked up): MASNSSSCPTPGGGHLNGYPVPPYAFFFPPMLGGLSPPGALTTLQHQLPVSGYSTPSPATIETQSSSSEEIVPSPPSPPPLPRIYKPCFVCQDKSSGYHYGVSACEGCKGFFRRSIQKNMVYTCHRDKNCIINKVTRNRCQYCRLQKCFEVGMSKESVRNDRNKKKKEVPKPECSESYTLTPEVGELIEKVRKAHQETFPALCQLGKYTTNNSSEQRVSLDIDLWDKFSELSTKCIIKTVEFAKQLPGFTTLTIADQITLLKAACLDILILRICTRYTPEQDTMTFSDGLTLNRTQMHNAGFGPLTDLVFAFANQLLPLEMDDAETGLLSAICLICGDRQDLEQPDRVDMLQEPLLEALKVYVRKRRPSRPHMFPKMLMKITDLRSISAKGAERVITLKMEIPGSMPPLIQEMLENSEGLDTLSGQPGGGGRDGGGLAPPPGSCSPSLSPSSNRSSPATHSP
# Chain of Transcription factor E2F1 (Homo sapiens) (Q01094 whole entry, looked up): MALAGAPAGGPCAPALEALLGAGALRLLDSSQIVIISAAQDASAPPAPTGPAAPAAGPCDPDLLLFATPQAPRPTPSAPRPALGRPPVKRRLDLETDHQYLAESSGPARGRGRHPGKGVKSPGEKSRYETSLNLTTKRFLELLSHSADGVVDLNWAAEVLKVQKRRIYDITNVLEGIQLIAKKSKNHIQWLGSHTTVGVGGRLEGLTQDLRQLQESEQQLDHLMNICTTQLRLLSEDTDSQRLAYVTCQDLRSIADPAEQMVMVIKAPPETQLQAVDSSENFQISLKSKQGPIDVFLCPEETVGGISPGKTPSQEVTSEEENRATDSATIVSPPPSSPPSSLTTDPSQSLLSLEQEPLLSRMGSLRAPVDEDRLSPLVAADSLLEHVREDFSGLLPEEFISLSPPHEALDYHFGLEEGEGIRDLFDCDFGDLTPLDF
smiles,measurement,setting,value
CC(C)(c1ccc(O)c(-c2ccccc2)c1)c1ccc(O)c(-c2ccccc2)c1,outcome,[1],inactive
same,outcome,[2],inactive
same,outcome,[3],inactive
same,outcome,[4],inactive
same,outcome,[5],inactive
same,outcome,[6],inactive
same,outcome,[7],inactive
same,outcome,[8],inactive
same,AC50,[9],5.2 µM (active)
same,outcome,[10],inactive
same,outcome,[11],inactive
same,outcome,[12],inactive
same,outcome,[13],inactive
same,outcome,[14],inactive
same,outcome,[15],inactive
same,outcome,[16],inactive
same,outcome,[17],inactive
same,outcome,[18],inactive
OCC(c1ccc(Cl)cc1)c1ccc(Cl)cc1,AC50,[1],45.2 µM (active)
same,outcome,[2],inactive
same,AC50,[3],51.6 µM (active)
same,outcome,[19],inactive
same,outcome,[4],inactive
same,outcome,[5],inactive
same,outcome,[6],inactive
same,outcome,[7],inactive
same,outcome,[8],inactive
same,AC50,[9],53.2 µM (active)
same,outcome,[11],inactive
same,outcome,[12],inactive
same,outcome,[13],inactive
same,outcome,[14],inactive
same,AC50,[15],52.8 µM (active)
same,AC50,[16],61.5 µM (active)
same,AC50,[17],49.9 µM (active)
same,outcome,[18],inactive
CC(=Cc1ccccc1)[N+](=O)[O-],AC50,[1],19.3 µM (active)
same,outcome,[2],inactive
same,AC50,[3],19.9 µM (active)
same,AC50,[19],16.6 µM (active)
same,outcome,[4],inactive
same,outcome,[5],inactive
same,AC50,[6],13.5 µM (active)
same,AC50,[7],17 µM (active)
same,outcome,[8],inactive
same,outcome,[10],inactive
same,outcome,[11],inactive
same,outcome,[12],inactive
same,AC50,[15],16.8 µM (active)
same,AC50,[16],20.1 µM (active)
same,AC50,[17],5.55 µM (active)
same,outcome,[18],inactive
CCCCCCCCCCCCCCC(Br)C(=O)O (configuration not stated),outcome,[1],inactive
same,outcome,[2],inactive
same,AC50,[3],173 µM (active)
same,AC50,[19],100 µM (active)
same,outcome,[4],inactive
same,AC50,[5],26.9 µM (active)
same,AC50,[6],108 µM (active)
same,outcome,[7],inactive
same,AC50,[8],183 µM (active)
same,AC50,[9],146 µM (active)
same,outcome,[12],inactive
same,AC50,[13],62.4 µM (active)
same,outcome,[14],inactive
same,outcome,[15],inactive
same,AC50,[16],137 µM (active)
same,outcome,[17],inactive
same,AC50,[18],159 µM (active)
O=S(=O)(c1ccc(Cl)cc1)c1cc(Cl)c(Cl)cc1Cl,AC50,[1],42.5 µM (active)
same,outcome,[2],inactive
same,outcome,[3],inactive
same,outcome,[19],inactive
same,outcome,[4],inactive
same,AC50,[5],100 µM (active)
same,outcome,[6],inactive
same,outcome,[7],inactive
same,outcome,[8],inactive
same,outcome,[9],inactive
same,outcome,[10],inactive
same,outcome,[11],inactive
same,outcome,[12],inactive
same,outcome,[13],inactive
same,outcome,[15],inactive
same,outcome,[16],inactive
same,AC50,[17],19.3 µM (active)
same,outcome,[18],inactive
Cc1cc(-c2cc(C)c(N)c(C)c2)cc(C)c1N,AC50,[1],37.8 µM (active)
same,AC50,[2],0.776 µM (active)
same,outcome,[3],inactive
same,outcome,[19],inactive
same,outcome,[4],inactive
same,outcome,[5],inactive
same,outcome,[6],inactive
same,outcome,[7],inactive
same,outcome,[8],inactive
same,outcome,[9],inactive
same,outcome,[10],inactive
same,outcome,[11],inactive
same,outcome,[12],inactive
same,outcome,[13],inactive
same,outcome,[15],inactive
same,outcome,[16],inactive
same,outcome,[18],inactive
Fc1cccc(Cl)c1CCl,outcome,[1],inactive
same,outcome,[2],inactive
same,outcome,[3],inactive
same,outcome,[19],inactive
same,outcome,[4],inactive
same,outcome,[5],inactive
same,outcome,[6],inactive
same,outcome,[7],inactive
same,outcome,[8],inactive
same,outcome,[9],inactive
same,outcome,[10],inactive
same,outcome,[12],inactive
same,outcome,[13],inactive
same,outcome,[14],inactive
same,outcome,[15],inactive
same,outcome,[16],inactive
same,outcome,[17],inactive
same,outcome,[18],inactive
